Measured values: PubChem BioAssay (NCI)
The panel holds about 79,000 compounds, 15% with a hit somewhere; the sample as a whole holds those more often. Active and inactive are the calls of the source. Cut-off read from the data, not from the text of the source: active = growth inhibition above about 70%; inactive = the rest. Where a SMILES comes first, the peptide text is derived from it. [ ]: non-standard residue; d: D form. The star is where a group is joined. Phe(4-NO2) = N[CH](Cc1ccc([N+](=O)[O-])cc1)C(=O)O; Boc = CC(C)(C)OC(=O)*

Assays:
[1] = NCI Yeast Anticancer Drug Screen. Data for the rad50 strain (AID 155);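 note: 0% = growth of vehicle-only cultures of the same strain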; conditions: S. cerevisiae rad50 strain growth inhibition; at 50.0 µM; active compounds read high
Summary of the method: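 Readout: growth inhibition relative to vehicle-treated cultures. Compound exposure was carried out in a genetically defined yeast strain deficient in DNA damage repair.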

[2] = NCI Yeast Anticancer Drug Screen. Data for the mec2-1 strain (AID 157); conditions: S. cerevisiae mec2-1 strain, at 50.0 µM, active compounds read high
Summary of the method: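 Growth inhibition is read against vehicle-treated controls after compound exposure of the mec2-1 yeast strain, which is defective in DNA damage repair or cell cycle control.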

[3] = NCI Yeast Anticancer Drug Screen. Data for the sgs1 mgt1 strain (AID 161);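 note: 0% = growth of cultures given vehicle only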; conditions: S. cerevisiae sgs1 mgt1 strain, at 50.0 µM, active compounds read high
Summary of the method: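 Compounds are added to genetically altered yeast, and growth is compared with cultures given vehicle alone to give percent inhibition.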

[4] = NCI Yeast Anticancer Drug Screen. Data for the cln2 rad14 strain (AID 165);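 note: 0% = growth equal to vehicle treated cultures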; conditions: S. cerevisiae cln2 rad14 strain, at 50.0 µM, active compounds read high
Summary of the method: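 Growth inhibition, relative to vehicle-treated controls, is the read-out. The test organism is a yeast strain with defined genetic alterations, cln2 rad14.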

[5] = NCI Yeast Anticancer Drug Screen. Data for the bub3 strain (AID 167); conditions: S. cerevisiae bub3 mutant strain, at 50.0 µM, active compounds read high
Summary of the method: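 Readout: yeast growth inhibition, expressed relative to vehicle-only wells. The test organism is a mutant strain from a panel with lesions in DNA repair or checkpoint genes.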

[6] = NCI Yeast Anticancer Drug Screen. Data for the mlh1 rad18 strain (AID 175); conditions: S. cerevisiae mlh1 rad18 strain growth inhibition; at 50.0 µM; active compounds read high
Summary of the method: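 Cells of a genetically altered yeast strain, deficient in DNA damage repair, were treated with compound. Their growth was then compared with that of vehicle-treated cultures to give inhibition.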

Measured: growth inhibition

CC(C)c1ccc(OC(=N)c2ccccc2)cc1
inactive: [1] 1.5% | [2] -7.35% | [3] -9.45% | [4] -3.95% | [5] 7.85% | [6] 3.6%

NS(=O)(=O)c1ccc(NC(=O)Nc2ccc(Cl)cc2[N+](=O)[O-])cc1
inactive: [1] -9.5% | [2] 18.6% | [3] 30.1% | [4] -16.7% | [5] 29.9% | [6] 30.4%

Oc1c(Br)cc(CN(Cc2cc(Br)c(O)c(Br)c2)C2CCCCC2)cc1Br
inactive: [1] -2.75% | [2] -6.5% | [3] -21.3% | [4] -15.7% | [5] -23.1% | [6] 5.4%

COC(=O)C1=C(C(=O)OC)C(=Nc2ccccc2)c2ccccc2C1=O
inactive: [1] 46.8% | [2] 35.3% | [4] 8.2% | [5] 51.4%
active: [3] 74.2% | [6] 90.6%

Cc1cc2oc(C)c(S(=O)(=O)NC(=O)Nc3ccc(Cl)cc3)c(=O)c2c(=O)o1
inactive: [1] -2.85% | [2] -0.45% | [3] -2.5% | [4] 3.55% | [5] 12.2% | [6] -2.8%

COC(=O)[C@@]12CN(C)[C@@H](C(C)(C)C)N1C(=O)OC2c1ccccc1 (some centres not stated)
inactive: [1] 24.4% | [2] -25.4% | [3] -23.1% | [4] -1.8% | [5] 36.6% | [6] -8.35%

CCOc1ccc2nc(C)ccc2c1
inactive: [1] 3.25% | [2] -14.7% | [3] 21.9% | [4] 9.85% | [5] 4.95% | [6] 17.7%

COc1ccc(C(=C(I)c2ccccc2)c2ccc(OC)cc2)cc1
inactive: [1] -31.6% | [2] -26.4% | [3] -11.4% | [4] -15.9% | [5] -25.4% | [6] -18.9%

NC(=O)C(C1=CCCCC1)c1ccccc1 (configuration not stated)
inactive: [1] 3.25% | [2] -1.3% | [3] 2.1% | [4] 3.15% | [5] 1.95% | [6] 0.9%

Cc1cc(S(N)(=O)=O)c2ncccc2c1
inactive: [1] 1.8% | [2] -3.5% | [3] 2.35% | [4] -33.1% | [5] -8.4% | [6] -3.2%

CCCCCCCCCCCCCCCCCC(=O)N/N=C/c1ccccc1
inactive: [1] 1% | [2] -2.8% | [3] 12% | [4] 2.95% | [5] -1.5% | [6] -5.55%

O=S(=O)(Nc1nc2ccccc2nc1Nc1cccc2ccccc12)c1ccccc1
inactive: [1] -1.3% | [2] -5.05% | [3] 3.8% | [4] -13.5% | [5] -10.9% | [6] -26.4%

CCCCN1C(=O)C(=O)N(CCc2ccc(OC)c(OC)c2)C1=O
inactive: [1] 28% | [2] 5.8% | [3] 11.9% | [4] 18.7% | [5] 1.35% | [6] 18.1%

CCN1CCCC1CO (configuration not stated)
inactive: [1] -1.15% | [2] -25.1% | [3] -10.1% | [4] 0.1% | [5] -4.35% | [6] 6.65%

C=C1C2CCC3(CCC4C5(C)CCCC4(CN(C(C)=O)C5)C3C2)C1O (configuration not stated)
inactive: [1] 11.2% | [2] -5.1% | [3] 10.3% | [4] 1.4% | [5] 6.25% | [6] 8.95%

CC(=O)CC(C)(C)NNS(=O)(=O)c1ccc(C)cc1
inactive: [1] 7.8% | [2] -0.65% | [3] -4.1% | [4] -20.9% | [5] 5.35% | [6] -13.6%

O=C1c2ccccc2C(=O)N1Cc1ccccc1-c1c2nc(c(-c3ccccc3CN3C(=O)c4ccccc4C3=O)c3ccc([nH]3)c(-c3ccccc3CN3C(=O)c4ccccc4C3=O)c3nc(c(-c4ccccc4CN4C(=O)c5ccccc5C4=O)c4ccc1[nH]4)C=C3)C=C2
inactive: [1] 11.8% | [2] -1.55% | [3] -0.8% | [4] -3.4% | [5] 13.6% | [6] -14%

CC1(C)N=C(N)N=C(N)N1c1ccc(C(=O)c2ccccc2)cc1
inactive: [1] 2.65% | [2] -3.5% | [3] -3.3% | [4] -3.1% | [5] 13.5% | [6] 15.5%

O=C(c1ccccc1)C1C(/C=C/c2ccccc2)C(C(=O)c2ccccc2)C1/C=C/c1ccccc1 (configuration not stated)
inactive: [1] 41.2% | [2] -7.1% | [3] 11.8% | [4] 0.4% | [5] -4.5% | [6] 3.25%

COC(=O)CCC(NC(=O)OC(C)(C)C)C(=O)NC(Cc1ccc([N+](=O)[O-])cc1)C(=O)NC(CCC(=O)OC)C(=O)OC (configuration not stated) (Boc-Glu(OMe)-[Phe(4-NO2)]-Glu(OMe)-OMe; configuration not given here)
inactive: [1] 7.6% | [2] -6.6% | [3] 9.9% | [4] 20.6% | [5] 11.7% | [6] -44.1%

COCCOC(=O)c1ccccc1O
inactive: [1] 5.45% | [2] 13.8% | [3] 13.8% | [4] 2.95% | [5] -13.2% | [6] -1.25%

CC(C)CCC[C@@H](C)[C@H]1CC[C@H]2[C@@H]3CC[C@H]4OC(=O)CC[C@]4(C)[C@H]3CC[C@]12C
inactive: [1] -19.4% | [2] -33.9% | [3] -30.4% | [4] -2.2% | [5] -27.7% | [6] -9.85%

CCOC(=O)NC(=S)NC(C)c1ccccc1 (configuration not stated)
inactive: [1] -10.2% | [2] 10.6% | [3] 35.5% | [4] -8.85% | [5] 15% | [6] 1.15%

CC(C)(C)NC(=S)NC1CC2CC1C1Cc3ccccc3C21 (configuration not stated)
inactive: [1] 20.6% | [2] -1.45% | [3] 22.9% | [4] -37.5% | [5] 5.8% | [6] 1.9%

O=C1c2ccccc2N2OC3(N4CCOCC4)CCCC3C12c1ccccc1 (configuration not stated)
inactive: [1] 57.5% | [2] 21.9% | [3] 45.3% | [4] 25.9% | [5] 60% | [6] 48.5%

CCOC(=O)c1ccc(NC(=O)/C=C/C(=O)O)cc1
inactive: [1] -20.2% | [2] -17.9% | [3] -2.9% | [4] -3.3% | [5] -9.7% | [6] -15.3%

NC(=O)c1ccccc1N=NNc1ccccc1
inactive: [1] 17.5% | [2] -4.65% | [3] 2.8% | [4] -28.5% | [5] -25.1% | [6] 16.1%

C1C[OH+]CCNCC[OH+]CC[OH+]CCN1.[Cl-].[Pt+4]
inactive: [1] -14.5% | [2] -29.2% | [3] 1.55% | [4] -9.05% | [5] 3.5% | [6] -16.2%

CSc1ncc(Br)c(Sc2nccn2C)n1
inactive: [1] 11.4% | [2] 7.3% | [3] 14.3% | [4] 4.7% | [5] -12% | [6] 2.85%

CC(C)C(=O)OC1c2cc(OCCN(C)C)ccc2CC1C (configuration not stated)
inactive: [1] -11% | [2] -6.75% | [3] -8.3% | [4] -27.9% | [5] -5.95% | [6] -33.9%

COc1ccc(N=C2c3cc([N+](=O)[O-])ccc3-c3c2cccc3[N+](=O)[O-])cc1
inactive: [1] -5.25% | [2] -8.25% | [3] -4.1% | [4] -20.6% | [5] 3.45% | [6] -7.2%

OCC(O)C(O)C(O)C(c1ccc(Cl)cc1)c1ccc(Cl)cc1 (configuration not stated)
inactive: [1] -16.4% | [2] 0.65% | [3] -23% | [4] 5.35% | [5] 2.25% | [6] 35%

CN1CCN=C(C(=O)O)C=C1c1ccccc1O
inactive: [1] 28.9% | [2] 26.7% | [3] 26.7% | [4] -28.2% | [5] -2.4% | [6] 11.9%

C=CCNC(=S)NNC(=O)c1ccncc1
inactive: [1] -19.8% | [2] -10.3% | [3] -21.6% | [4] -82.8% | [5] 2.4% | [6] -23.8%

COc1cc2c(cc1O)C(Cc1ccccc1)N(C)CC2O (configuration not stated)
inactive: [1] -12.6% | [2] -4.7% | [3] -4% | [4] -5.7% | [5] -7.55% | [6] 0%

O/N=C(/Cc1ccccc1)c1ccccc1
inactive: [1] 26.6% | [2] 33.6% | [3] 11.1% | [4] -17.1% | [5] 5.15% | [6] 17.8%

C1=CCSC(Nc2ccccc2)=NC1
inactive: [1] 7.65% | [2] 3.35% | [3] -7.05% | [4] -2.6% | [5] 0.75% | [6] -5.85%
